Laboratory results reported in PubChem BioAssay (EPA / NIEHS).
Active and inactive are the calls of the source. How the source made its calls: active means hit-call score of the fitted dose curve at least 0.9, where 1 is the maximum; inactive means score below 0.9.

read-out: NAD(P)H dehydrogenase [quinone] 1 (NQO1), NQO1 (gene 1728); test: LTEA_HepaRG_NQO1: Life Technologies and Expression Analysis (LTEA) Assay for NAD(P)H dehydrogenase [quinone] 1 (NQO1) using HepaRG (AID 2283526); details: mRNA level, 48 h; actives raise or lower the signal
Method: LTEA_HepaRG is a cell based, multiplexed-readout assay that uses HepaRG, a human liver cell line, with measurements taken at 48 hours after chemical dosing on a 96-well plate.LTEA_HepaRG_NQO1 is one of 102 assay component(s) measured in the LTEA HepaRG cell culture assay. It is a marker of Diseases associated with NQO1 include Tardive Dyskinesia and Childhood Leukemia.Data from the assay component LTEA_HepaRG_NQO1 was analyzed into 1 endpoint. This assay endpoint, LTEA_HepaRG_NQO1, was analyzed with bidirectional fitting relative to DMSO as the negative control and baseline of activity. Using a type of inducible reporter, measures of mRNA induction for gain or loss-of-signal activity can be used to understand regulation of transcription factor activity. To generalize the intended target to other relatable targets, this assay endpoint is annotated to the oxidoreductase intended target family, where the subfamily is quinone-acceptor.
A total of 1060 chemcials from the ToxCast library were tested in eight-point concentration-response experiments. Cell culture and cytotoxicity assays were conducted at Thermo Fisher Scientific's Custom Services facility (Madison, WI). A single lot of human HepaRG cells (Thermo Fisher Scientific, Frederick, MD) was used for the cell culture experiments. 96-well format collagen type I coated plates of human HepaRG cells were prepared using established methods. Briefly, cryopreserved HepaRG cells were thawed, plated at a density of approximately 100,000 cells/well in HepaRG Thaw, Plate, and General Purpose media (HPRG770, Thermo Fisher Scientific), and incubated for 48 hours. 0.5% DMSO was selected as vehicle control to balance the requisite need of DMSO in HepaRG cultures to maintain differentiation (for example, baseline metabolism, proportions of hepatocytes vs. cholangiocytes), while enabling further hepatic receptor pathway activation (for example, PXR and CAR) in response to chemical exposure. 48 hours after plating, the culture medium was replaced with HepaRG Serum-Free Incudtion Media. Cells were exposed to each test chemical in duplicate and maintained in CO2 incubators for another 48 hours. Chemical plates were thawed to room temperature and 200x concentrations of treatment groups were prepared. 8-point conentration-reponse curves were made with the highest exposure at 100 uM, followed by half-log dilutions, all in 0.5% DMSO. Each test plate contained variouse controls, induction positive controls (1mM phenobarbital), cytotoxicity positive controls ([…] aflatoxin B1), vehicle controls (0.5% DMSO), and total lysis controls (0.5% DMSO). Cell morphology images were taken using an Essen IncuCyte FLR automated microscope, with six 96-well plates imaged in about 24 minutes. Images were captured and exported and JPEG files. Spent culture media was transfered to black-well plates for the LDH assay, and remaining media was sorted at -80 C for later use. Cells were treated with RLT buffer and frozen until shipped for gene expression analysis. Total RNA was isolated from the cell suspension in 75 uL of Buffer RLT (Qiagen, Germantown, MD 20874) by Quintiles/Expression Analysis (Durham, NC) using a custom isolation procedure. Total RNA from each plate well was transferred to a preamplification plate. Fluidigm's 96.96 Dynamic ArrayTM (Fluidigm, Amsterdam, the Netherlands) technology was used for gene expression analyses by quantitative reverse transcription polymerase chain reaction (qRT-PCR, performed by Quintiles/Expression Analysis, Durham, NC)89. Standard TaqManTM Assays (Applied Biosystems/ThermoFisher Scientific, Foster City, CA) were used to assess the expression of 93 genes selected based on their selectivity and sensitivity to important hepatic receptors known to be modulated by environmental chemicals; importance in human hepatocyte functionality; and hepatotoxicity. […]

SMILES | outcome | AC50
c1ccc2occc2c1 | inactive | 
CO[C@@H]1COCC[C@@H]1N[C@@H]1CC[C@@](C(=O)N2CCc3ncc(C(F)(F)F)cc3C2)(C(C)C)C1 | inactive | 
Oc1ccc(O)cc1 | inactive | 
CCCCCCC(CCCCCCCCCCC(=O)OCC(COC(C)=O)OC(C)=O)OC(C)=O (stereo not given) | inactive | 
CC(=O)O[C@]1(C(C)=O)CC[C@H]2[C@@H]3C=C(Cl)C4=CC(=O)[C@@H]5C[C@@H]5[C@]4(C)[C@H]3CC[C@@]21C | inactive | 
CC(COCC(C)OC(=O)c1ccccc1)OC(=O)c1ccccc1 (stereo not given) | inactive | 
CCCCCCCCCCCCCCOS(=O)(=O)O | inactive | 
O=C(Oc1ccccc1)c1cccc(C(=O)Oc2ccccc2)c1 | inactive | 
CN(C)CCCN(C)CCCN(C)C | inactive | 
Cc1cc(Cc2ccc(N)c(C)c2)ccc1N | inactive | 
C/C=C/c1ccc(OC)cc1 | inactive | 
NC1CCCCC1 | inactive | 
C#CC(O)C(CC)CCCC (stereo not given) | inactive | 
CN(C)C(=O)NC1(c2ccccc2)CCN(CCC[C@]2(c3ccc(Cl)c(Cl)c3)CCCN(C(=O)c3ccccc3)C2)CC1 |  | 21.7 µM (active)
NC=O | inactive | 
CN(C)C(=O)NC1(c2ccccc2)CCN(CC[C@@]2(c3ccc(F)c(F)c3)CN(C(=O)c3ccccc3)CCO2)CC1 | inactive | 
CSc1ccc(Oc2ccc(S(N)(=O)=O)cc2CN(C)C)cc1C | inactive | 
CC(C)COC(=O)CCCCC(=O)OCC(C)C | inactive | 
Cc1occc(=O)c1O | inactive | 
Cc1cn([C@H]2C=C[C@@H](CO)O2)c(=O)[nH]c1=O | inactive | 

SMILES | outcome | AC50
O=C1NC(=O)C(c2ccccc2)(c2ccccc2)N1 | inactive | 
O=C(N[C@@H](c1ccccc1)[C@@H]1CCCCN1)c1cccc(C(F)(F)F)c1Cl | inactive | 
Oc1ccccc1O | inactive | 
C=CCc1ccc(OC)c(OC)c1 | inactive | 
Nc1nc(Cl)nc2c1ncn2[C@H]1C[C@H](O)[C@@H](CO)O1 | inactive | 
NCCOCCOCCN | inactive | 
CC(C)NCC(O)c1ccc(O)c(O)c1 (stereo not given) | inactive | 
CCOCCOCCO | inactive | 
Nc1nc(=S)c2[nH]cnc2[nH]1 | inactive | 
O=NO | inactive | 
Cn1cnc2c1c(=O)[nH]c(=O)n2C | inactive | 
O=C(O)c1[nH]n(-c2ccc(S(=O)(=O)O)cc2)c(=O)c1N=Nc1ccc(S(=O)(=O)O)cc1 | inactive | 
CC1(C)C(=O)NC(=O)N1CO | inactive | 
CC(C)OC(=O)C(C)(C)Oc1ccc(C(=O)c2ccc(Cl)cc2)cc1 | inactive | 
CS(=O)(=O)c1ccc([C@@H](C[C@H]2CCC(=O)C2)C(=O)Nc2cnccn2)cc1Cl |  | 17.9 µM (active)
Cc1cc(SC2=C(O)C[C@@](CCc3ccc(N)cc3)(C(C)C)OC2=O)c(C(C)(C)C)cc1CO | inactive | 
O=C1OC(c2ccc(O)cc2)(c2ccc(O)cc2)c2ccccc21 | inactive | 
O=C(O)c1cccnc1 | inactive | 
CCCCCCCCCC[N+](C)(C)[O-] | inactive | 
CC(C)(C)c1ccccc1 | inactive | 
